Experimental data as given in PubChem BioAssay (Tox21).
Inconclusive results are not listed. Calls of active or inactive are those of the source. Unless noted, calls come from the whole dose curve; as a rule, active = well fitted curve in the direction sought with a large enough effect in the repeat runs; inconclusive = weak or mixed curves; inactive = no such curve, though single readings can be large; an effect the other way counts as inactive or inconclusive.

Tests used:
[1] = qHTS assay to identify aromatase inhibitors - cell viability counter screen (AID 743084);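 note: cells stimulated with testosterone during compound exposure; nearly all actives have a fitted effect of over 55% in size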
[2] = molecular target: Aryl hydrocarbon receptor (Homo sapiens) (UniProt P35869); assay: qHTS assay to identify small molecule that activate the aryl hydrocarbon receptor (AhR) signaling pathway (AID 743085);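 note: HG2L7.5c1 human HepG2 liver cells with stably integrated DRE-driven firefly reporter; series mostly up to about 70 µM; nearly all actives have a fitted effect of over 15% in size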
Outline: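 24 h compound exposure, 37C, HepG2-derived HG2L7.5c1 cells with DRE-responsive luciferase. Readouts: fluorescence viability, then luminescence at room temperature after 30 min.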

[3] = qHTS assay to identify small molecule that activate the aryl hydrocarbon receptor (AhR) signaling pathway - cell viability counter screen (AID 743086);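 note: HepG2 liver cells carrying the AhR DRE luciferase reporter; series mostly up to about 70 µM; nearly all actives have a fitted effect of over 45% in size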
Outline: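 HepG2-AhR-luc (HG2L7.5c1) cells, 4000/well, treated 24 h at 37 C with compound; viability measured as CellTiter-Fluor fluorescence after 30 min in the same wells as the luciferase read.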

[4] = molecular target: Peroxisome proliferator-activated receptor gamma (Homo sapiens) (UniProt P37231); assay: qHTS assay to identify small molecule agonists of the peroxisome proliferator-activated receptor gamma (PPARg) signaling pathway (AID 743094; active = well fitted activation curve with a large enough effect in the signal ratio in the repeat runs, not every such curve was filed as active; the % refers to the signal ratio)
Outline: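 Cell-based bla reporter, HEK293H background, PPARg-driven UAS. Pre-incubation 5 h, 37C, 5% CO2. Compound 17 h, 37C. Substrate 1 h RT; fluorescence.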

[5] = molecular target: Peroxisome proliferator-activated receptor gamma (Homo sapiens) (UniProt P37231); assay: qHTS assay to identify small molecule antagonists of the peroxisome proliferator-activated receptor gamma (PPARg) signaling pathway (AID 743191; calls by dose curve; note: series mostly up to about 63 µM; nearly all actives have a fitted effect of over 30% in size)
Outline: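 GeneBLAzer PPARg UAS-bla HEK293H cells, 5 h post-plating, exposed to compounds 17 h at 37C. LiveBLAzer B/G FRET substrate added for 1 h at room temperature; beta-lactamase reporter read by fluorescence intensity.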

[6] = qHTS assay to identify small molecule antagonists of the peroxisome proliferator-activated receptor gamma (PPARg) signaling pathway - cell viability counter screen (AID 743194); note: nearly all actives have a fitted effect of over 55% in size
Outline: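 Cytotoxicity counter screen in PPARg-bla HEK293H cells, same wells as reporter assay. Compounds plus 50 nM rosiglitazone (final) for 17 h at 37 C, then viability read by CellTiter-Glo luminescence.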

[7] = qHTS assay for small molecule agonists of the antioxidant response element (ARE) signaling pathway (AID 743202; active = well fitted activation curve with a large enough effect in the signal ratio in the repeat runs, not every such curve was filed as active; the % refers to the signal ratio)
Outline: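 HepG2 ARE-bla cells; 16 h treatment at 37 C; FRET-based beta-lactamase fluorescence read after 2 h substrate incubation at room temperature.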

[8] = qHTS assay for small molecule agonists of the antioxidant response element (ARE) signaling pathway - cell viability counter screen (AID 743203; calls by dose curve; note: nearly all actives have a fitted effect of over 55% in size)
Outline: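 Measured in the same wells as the beta-lactamase ARE reporter, this read-out is CellTiter-Glo luminescence from HepG2 ARE-bla cells given compounds for 16 hrs.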

[9] = qHTS assay for small molecule activators of the heat shock response signaling pathway - cell viability counter screen (AID 743209); note: nearly all actives have a fitted effect of over 50% in size
Outline: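 Same-well multiplex: after 2.5 h room-temperature incubation with LiveBLAzer B/G substrate and fluorescence reading, CellTiter-Glo reagent was added to HSE-bla HeLa cells that had received compound for 5 h at 37 C; luminescence read after 30 min.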

[10] = qHTS assay for small molecule activators of the heat shock response signaling pathway (AID 743210; active = well fitted activation curve with a large enough effect in the signal ratio in the repeat runs, with a control signal flat, not every such curve was filed as active; the % refers to the signal ratio;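 note: HeLa cells with beta-lactamase reporter driven by heat shock elements; series mostly up to about 63 µM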)
Outline: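 Following overnight attachment, HSE-bla HeLa cells received test compounds for 5 h at 37 C; beta-lactamase activity was then detected via FRET substrate fluorescence.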

Measured: Potency

Sequence of Peroxisome proliferator-activated receptor gamma (Homo sapiens) (P37231 whole entry, looked up): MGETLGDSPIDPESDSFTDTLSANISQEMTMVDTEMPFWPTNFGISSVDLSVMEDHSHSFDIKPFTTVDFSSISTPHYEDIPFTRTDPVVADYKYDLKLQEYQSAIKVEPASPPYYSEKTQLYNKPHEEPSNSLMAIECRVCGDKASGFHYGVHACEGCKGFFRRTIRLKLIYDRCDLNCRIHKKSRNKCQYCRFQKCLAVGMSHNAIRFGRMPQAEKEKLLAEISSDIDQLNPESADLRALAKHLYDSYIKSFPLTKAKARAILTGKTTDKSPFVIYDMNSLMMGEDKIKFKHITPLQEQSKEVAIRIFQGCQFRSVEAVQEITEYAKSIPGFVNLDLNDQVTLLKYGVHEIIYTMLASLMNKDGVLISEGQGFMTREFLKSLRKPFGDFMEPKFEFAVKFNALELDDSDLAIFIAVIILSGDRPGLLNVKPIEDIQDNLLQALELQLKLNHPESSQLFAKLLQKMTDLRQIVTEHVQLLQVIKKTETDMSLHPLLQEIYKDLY
Sequence of Aryl hydrocarbon receptor (Homo sapiens) (P35869 whole entry, looked up): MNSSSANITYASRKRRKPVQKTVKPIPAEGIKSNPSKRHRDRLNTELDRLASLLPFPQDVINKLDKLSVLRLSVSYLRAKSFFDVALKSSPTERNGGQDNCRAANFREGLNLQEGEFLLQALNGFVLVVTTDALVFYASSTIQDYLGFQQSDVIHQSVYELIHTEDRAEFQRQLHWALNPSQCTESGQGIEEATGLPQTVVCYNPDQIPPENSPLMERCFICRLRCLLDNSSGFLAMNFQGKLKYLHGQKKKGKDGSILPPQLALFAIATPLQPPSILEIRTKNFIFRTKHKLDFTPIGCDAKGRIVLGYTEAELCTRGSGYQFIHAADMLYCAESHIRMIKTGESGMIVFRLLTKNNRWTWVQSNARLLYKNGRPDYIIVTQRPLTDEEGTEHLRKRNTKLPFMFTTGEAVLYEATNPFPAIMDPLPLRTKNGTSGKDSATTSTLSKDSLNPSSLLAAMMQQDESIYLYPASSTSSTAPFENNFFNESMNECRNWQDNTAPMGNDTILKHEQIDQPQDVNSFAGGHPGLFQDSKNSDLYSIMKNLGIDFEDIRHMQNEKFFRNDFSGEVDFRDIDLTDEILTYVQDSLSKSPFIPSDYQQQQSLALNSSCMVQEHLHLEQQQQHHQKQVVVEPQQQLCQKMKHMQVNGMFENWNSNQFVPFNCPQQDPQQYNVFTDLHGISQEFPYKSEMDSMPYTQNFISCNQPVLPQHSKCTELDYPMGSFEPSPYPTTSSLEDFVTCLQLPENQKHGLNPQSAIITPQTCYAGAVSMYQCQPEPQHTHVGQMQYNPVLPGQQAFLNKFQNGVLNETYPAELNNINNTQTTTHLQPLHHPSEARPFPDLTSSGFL

CC(O)CCCCn1c(=O)c2c(ncn2C)n(C)c1=O (stereo not given)
not listed: [10]
inactive: all other assays above

Cc1cc(C)c(N)c(Cl)c1
not listed: [10]
inactive: all other assays above

C/C=C(\C)C(=O)OC/C=C(\C)CCC=C(C)C
not listed: [10]
inactive: all other assays above

O=S(=O)(O)CC(O)CCl (stereo not given)
not listed: [10]
inactive: all other assays above

C[C@H]1COc2c(C3(N)CC3)c(F)cc3c(=O)c(C(=O)O)cn1c23
not listed: [10]
inactive: all other assays above

CN1CCN(C(=O)C2CCCCC2)CC1
not listed: [10]
inactive: all other assays above

O=c1c(O)c(O)c1=O
inactive: all assays above

CC(C)C(C)C
inactive: all assays above

CCc1ncc(C)[nH]1
inactive: all assays above

CSC(=O)c1cccc2nnsc12
not listed: [10]
inactive: all other assays above

CCOC(=O)CC
inactive: all assays above

Nc1cc(S(=O)(=O)O)ccc1O
inactive: all assays above

CC(C)(C)c1ccc(N)cc1
inactive: all assays above

COC(=O)c1ccccc1Cl
not listed: [9] | [10]
inactive: all other assays above

CC(=O)SC[C@@H](C)C(=O)N1CCC[C@H]1C(=O)N[C@@H](Cc1ccccc1)C(=O)O
inactive: all assays above

CC12CCCC=C1C(=O)OC2=O (stereo not given)
not listed: [10]
inactive: all other assays above

CC(=O)Nc1ccc(OCCOCCOc2ccc(NC(C)=O)cc2)cc1
not listed: [10]
inactive: all other assays above

CCOC(=O)[C@H](CCc1ccccc1)N[C@H]1CS[C@H](c2cccs2)CN(CC(=O)O)C1=O
inactive: all assays above

CC[C@@]1(c2ccccc2)NC(=O)N(C)C1=O
inactive: all assays above

COC(=O)C(c1ccccc1Cl)N1CCc2sccc2C1 (stereo not given)
inactive: all assays above

COc1cc(C(=O)NC2CCCNC2)cc(OC)c1OC (stereo not given)
inactive: all assays above

BrCCOc1ccccc1
not listed: [10]
inactive: all other assays above

Cc1ccc(O)c([N+](=O)[O-])c1
inactive: all assays above

CCOC(=O)COc1ccc2c(C)c(CCN(CC)CC)c(=O)oc2c1Cl
not listed: [9] | [10]
inactive: all other assays above

CC(C)(C)OC(=O)c1ccccc1C(=O)O
not listed: [10]
inactive: all other assays above

COC(=O)c1c(C)cc(O)c(C)c1O
inactive: all assays above
